Hits are enriched below; roughly 3.1% of the tested compounds scored in any of these assays.
Luminol counter: luminol signal inhibition, Nox1 inhibitor counter-screen; HRP/luminol/H2O2 chemiluminescence counterscreen; inhibition, % at 6.7 µM; 16,000 tested, 0.4% active; also: reference of the scale not given here
Nox1 inhibitor: inhibitors of human NADPH oxidase 1 (Nox1); Q9Y5S8; HT29 cells, luminol chemiluminescence ROS; inhibition, % at 6.7 µM; 16,000 tested, 0.81% active
NOTCH agonist: NOTCH pathway agonism; NOTCH signaling luciferase reporter cells, luminescence; activation, % at 2.5 µM; 15,000 tested, 0.4% active; AID 434982; in the data active = activation above about 2.2%
S1P1 agonist: S1P1 (human) receptor agonism | activation, % at 4.5 µM | P21453 | S1P1 agonist cell-based reporter assay | 16,000 tested, 1.5% active; in the data active = activation above about 80%
Target sequence (P21453 whole entry, looked up): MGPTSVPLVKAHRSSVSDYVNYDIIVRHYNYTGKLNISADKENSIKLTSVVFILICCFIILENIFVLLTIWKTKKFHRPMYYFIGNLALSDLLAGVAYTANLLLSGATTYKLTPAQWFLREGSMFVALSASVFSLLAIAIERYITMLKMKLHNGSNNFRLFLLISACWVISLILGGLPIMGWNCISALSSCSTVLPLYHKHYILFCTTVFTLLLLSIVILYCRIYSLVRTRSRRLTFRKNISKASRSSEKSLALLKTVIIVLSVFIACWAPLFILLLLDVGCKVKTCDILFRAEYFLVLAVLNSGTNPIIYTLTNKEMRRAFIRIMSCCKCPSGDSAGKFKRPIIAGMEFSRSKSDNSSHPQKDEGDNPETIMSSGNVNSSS
Numbers stand for hits; – = inactive; · = no result shown. Rule as the data show it, unless noted: active = inhibition above about 75%; inactive = the rest.

SMILES	Luminol counter	Nox1 inhibitor	NOTCH agonist	S1P1 agonist
O=C(NNc1ccc(-c2csnn2)cc1)c1ccc(Cl)cc1	75	–	–	–
Cc1cc(Br)c(NC(=S)NNc2ccccc2)c(Br)c1	–	100	–	–
Cc1nc2ccccn2c1C(=O)NNS(=O)(=O)c1sc2ccc(Cl)cc2c1C	–	–	–	100
N#C/C(=N\Nc1ccccc1Cl)S(=O)(=O)c1ccc(Cl)cc1	–	–	–	112
Cn1c(=O)c2c(ncn2CC(O)CN2CCN(c3ccccc3)CC2)n(C)c1=O (stereo unspecified)	–	–	–	–
COc1cc2c(cc1OC)CC(=O)OC2	–	–	–	81
CSC(=NCc1sccc1CSc1ccc(Cl)cc1)NC#N	–	–	–	97
CCOC(=O)CC1=CSC2=NCCN12	–	–	–	–
Cc1cc(C(=O)NNC(=O)Nc2ccc(Cl)cc2)no1	–	–	–	–
O=C(NC(=O)N1CCSCC1)c1c(F)cccc1F	–	–	–	–
S=C(NNc1nccc(-c2cccnc2)n1)Nc1ccccc1	–	86	–	–
CC(C)CNC(=O)C1CC(c2ccccc2)=NO1 (stereo unspecified)	–	–	–	–
CC1(C)CC(=O)c2c(SCCOC(=O)Nc3ccc(OC(F)(F)F)cc3)sc(C#N)c2C1	–	–	–	–
CNC(=O)NC1CCS(=O)(=O)C1 (stereo unspecified)	–	–	·	–
CN(C)c1cc(NNS(=O)(=O)c2cccc(C(F)(F)F)c2)nc(N(C)C)c1C#N	80	–	–	–
COC(=O)c1ccc(CSc2ccccc2N)cc1	–	–	–	–
Cc1ccc2c(c1)CCCN2C(=O)c1sc2ccccc2c1Cl	–	–	–	–
N#Cc1ccc(-c2ccccc2F)cc1	–	–	–	–
O=C(O)/C(=N/Nc1ccccc1O)c1ccccc1	–	83	–	–
O=C(CO/N=C/c1ccc(Cl)cc1Cl)NNC(=S)Nc1cc(Cl)ccc1Cl	–	–	–	86
CC1CC(NC(=S)NCCO)CC(C)(C)C1 (stereo unspecified)	–	–	–	–
Cn1c(=O)c2c(nc(N=Nc3c(O)[nH]c4cc(Br)ccc34)n2C)n(C)c1=O	–	–	–	–
COC(=O)CSCCC(N)=S	–	–	–	–
Cc1ccc(S(=O)(=O)OC2C3CCCC2CN(C)C3)cc1 (stereo unspecified)	–	–	–	–
N#CC(C#N)=Cc1ccc(-c2cc(C(F)(F)F)cc(C(F)(F)F)c2)s1	–	–	–	–
SMILES	Luminol counter	Nox1 inhibitor	NOTCH agonist	S1P1 agonist
O=c1c(Cl)c2oc3ccccc3nc-2c2ccccc12	–	90	–	–
O=[N+]([O-])c1coc2ccc(OS(=O)(=O)c3cc(C(F)(F)F)cc(C(F)(F)F)c3)cc12	–	–	–	–
CCOC(=O)/C(=N\O)C1=CSC2=NNC(C)(C)N12	–	–	–	94
O=C(CSc1ccccc1[N+](=O)[O-])NNC(=S)Nc1cccc(C(F)(F)F)c1	–	–	–	–
O=c1c(=NO)c(=O)c2ccccc12	–	–	2.3	–
COc1ccc([N+](=O)[O-])c(S(=O)(=O)c2ccc(Cl)cc2)n1	–	–	–	104
Oc1[nH]c2ccccc2c1N=Nc1nc(-c2ccc(Br)cc2)cs1	–	–	–	82
COC(=O)CO/N=C/c1ccc(Cl)cc1Cl	–	–	–	–
c1coc(-c2nc3ccccc3nc2-c2ccco2)c1	–	–	–	–
COC(=O)c1sccc1NS(=O)(=O)c1ccc(C(=O)OC)n1C	–	–	–	–
O=C(/C(=C\c1ccccc1)n1ccnc1)c1ccccc1OCc1ccccc1	–	–	·	121
O=C(CSC1CN(C(c2ccccc2)c2ccccc2)C1)NNC(=O)Nc1ccccc1	–	–	–	–
COC(=O)c1ccc(S(=O)(=O)NNC(=O)c2c(O)c3sccc3[nH]c2=O)n1C	78	–	–	–
CC(C)(C)OCC(NC(=O)OCc1ccccc1)C(=O)ON1C(=O)CCC1=O (stereo unspecified)	–	–	–	–
O=C(CSc1nc2ccccc2c(=O)[nH]1)c1cc2ccccc2o1	–	–	–	92
O=c1c2ccccc2nc(-c2ccco2)n1Cc1ccccc1	–	–	–	92
CN(C)/C=N/c1ncccn1	–	–	–	–
O=S(=O)(Cc1ccc(F)cc1)Cc1noc(-c2ccc(F)cc2Cl)n1	–	–	2.3	–
CC1(C)c2cc(O)ccc2OC1N1CCOCC1 (stereo unspecified)	96	85	–	–
N#CCc1ccc(Oc2ccc(C(F)(F)F)cn2)cc1	–	–	–	–
Cc1cc(Br)c(NC(N)=S)c(Br)c1	–	–	–	–
CC(=O)c1csc(Nc2ccc(Cl)cc2)n1	–	–	2.2	–
COc1ccc(C(=O)CSc2n[nH]c(=O)n2Cc2ccco2)cc1	–	–	2.2	–
S=c1[nH]nc(-c2cccc3ccccc23)n1-c1cccnc1	89	–	–	–
COc1cc([N+](=O)[O-])c(OC)cc1SCC(=O)NNC(=S)Nc1ccc(F)cc1	83	–	–	–
SMILES	Luminol counter	Nox1 inhibitor	NOTCH agonist	S1P1 agonist
Cc1ccc2c(c1)CCCN2C(=O)CC(=O)N1CCCc2cc(C)ccc21	77	–	–	–
O=C1c2ccccc2S(=O)(=O)N1CCS(=O)(=O)c1ccc(Cl)cc1Cl	–	–	–	91
Nc1nc(NCc2ccco2)n[nH]1	90	94	–	–
CC1CC(=O)Nc2ccccc2N1S(=O)(=O)c1cn(C)cn1 (stereo unspecified)	–	–	–	121
CCOC(=O)/C(C#N)=C/Nc1cccnc1Oc1ccc(C)c2c1CCC2	–	–	–	–
COC(=O)C1=CN2c3ccccc3SC2(C(=O)OC)C(C(=O)OC)=C1C(=O)OC (stereo unspecified)	–	–	–	99
O=S(=O)(NCc1ccc(N2CCOCC2)cc1)c1cccs1	–	–	–	–
CC1(C)CC(=O)c2c(SCCOC(=O)c3ccccc3Cl)sc(C#N)c2C1	–	–	–	97
CS(=O)(=O)Cc1noc(-c2cc(C(F)(F)F)cc(C(F)(F)F)c2)n1	–	–	–	–
N#C/C(=C\c1ccc(O)cc1)c1ccc([N+](=O)[O-])cc1	101	–	–	–
Cc1cc(C(=O)NNC(=O)CSCc2cccc3ccccc23)no1	–	–	2.8	–
CCCS(=O)(=O)/C(C#N)=C/c1cc(C(F)(F)F)cc(C(F)(F)F)c1	–	–	–	–
S=C(NCCc1ccccc1)N/N=C/c1c(-c2ccc(Cl)cc2)[nH]c2ccccc12	–	–	–	–
FC(F)(F)c1ccnc(NCc2ccco2)n1	–	–	–	–
CC1CC(=O)Nc2ccccc2N1S(=O)(=O)c1ccc(F)cc1F (stereo unspecified)	–	–	–	–
CN(C)C(=O)CSCCOc1ccccc1	–	–	·	–
CNc1ccc(Cl)cc1C(=O)NC1CC(C)CC(C)(C)C1 (stereo unspecified)	–	–	2.6	–
S=c1[nH]nc(-c2ccc(Cl)cc2Cl)n1-c1cccnc1	–	–	–	–
CCOC(=O)C1=C(Nc2ccc(OC(C)=O)cc2)C(=O)N(C(C)(C)C)C1	–	84	–	–
NC(=O)N/N=C/c1ccc(-c2cc(C(F)(F)F)cc(C(F)(F)F)c2)s1	–	–	–	98
COc1ccc(OC)c(NC(C)=O)c1	–	–	–	–
CCCS(=O)(=O)/C(C#N)=N/Nc1cc(C(F)(F)F)cc(C(F)(F)F)c1	–	–	–	117
